DAX1 inh-1 – DAX1 (NR0B1) inhibition, primary screen. HEK293T StAR-luciferase reporter, SF-1/DAX-1 repression relief. 370,000 compounds, 1.1% hits. inhibition, % at 6.8 µM;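 active means inhibition above the mean over all tested compounds plus 3 SD, cut at about 3.6% in these data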;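 further: 0% = DAX-1 cells with DMSO and 100% = cells lacking DAX-1 with DMSO; higher inhibition means more luminescence from relief of DAX-1 repression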
hcDAF-12 act – H. contortus DAF-12 activation, primary screen; activation, % at 6.8 µM; HEK293 hcDAF-12 lit1-tk-luc reporter, luminescence; 0% DMSO, 100% Δ7-dafachronic acid; 370,000 compounds, 1.4% hits; AID 652067;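 active means activation above the mean of all tested compounds plus 3 SD, cut at about 5.5% in these data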;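 further: 100% = response to 3 µM Δ7-dafachronic acid high control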
DAX1 inh-2 – inhibits human nuclear receptor DAX1; HEK293 Gal4-DAX1 luciferase reporter, luminescence; AID 504766; inhibition, % at 6.75 µM; 340,000 compounds, 0.99% hits; P51843;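 active means inhibition above the mean over all tested compounds plus 3 SD, cut at about 4.2% in these data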;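 further: 0% = DAX1-transfected cells with DMSO and 100% = empty-vector control cells with DMSO; inhibition shows as a rise in luminescence from relieved DAX1 repression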
Target sequence (P51843 207-470 limits assumed): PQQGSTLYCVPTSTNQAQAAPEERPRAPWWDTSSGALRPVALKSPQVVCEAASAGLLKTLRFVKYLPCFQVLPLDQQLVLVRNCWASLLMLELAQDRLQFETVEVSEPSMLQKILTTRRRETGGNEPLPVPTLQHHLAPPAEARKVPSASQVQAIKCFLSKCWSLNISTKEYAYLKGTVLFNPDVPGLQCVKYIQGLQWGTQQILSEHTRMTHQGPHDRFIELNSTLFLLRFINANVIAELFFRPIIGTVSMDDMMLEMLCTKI
ssDAF-12 act – activators of S. stercoralis DAF-12 nuclear receptor; activation, % at 6.8 µM; HEK293 ssDAF-12/GRIP1 lit1-tk-luc reporter, luminescence; % of 3 µM dafachronic acid response; 370,000 compounds, 1% hits;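 active means activation above the mean over all tested compounds plus 3 SD, cut at about 0.9% in these data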;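 further: 0% = DMSO-only wells and 100% = 3 µM delta7-dafachronic acid wells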
hgDAF-12 ag – activates the H. glycines DAF-12 receptor ligand-binding domain | HEK293 GAL4-hgDAF12 UAS-luciferase reporter, agonist luminescence; normalized to butyrate control | activation, % at 6.8 µM | 370,000 compounds, 1.8% hits | AID 687014;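 active means activation above a cutoff set at the mean of all screened compounds plus 3 SD, cut at about 10% in these data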;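 further: 0% = DMSO wells and 100% = sodium butyrate wells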
Active calls of the source: *; / = not tested or not shown. A selection: hits, their analogues and other compounds. The true share with any hit is near 4.1%.

SMILES	DAX1 inh-1	hcDAF-12 act	DAX1 inh-2	ssDAF-12 act	hgDAF-12 ag
C/C(=N\NC(=O)c1ccccc1[N+](=O)[O-])c1ccc(Br)s1	0	-1	0	-1	1
O=C(Nc1cccc(Cl)c1)c1ccccc1	0	0	1	-1	9
COCCCN(C(=S)Nc1cc(C)cc(C)c1)C(C)c1ccncc1 (stereo unspecified)	0	-1	-1	0.9*	-2
COc1cccc(NC(=O)CN(C)C(=O)c2cc(S(=O)(=O)N3CCCCC3)ccc2Cl)c1	4.2*	-2	0	0	-2
O=S1(=O)CCSC[C@@H](CNCc2ccco2)N1	0	0	/	-1	-1
CC(C)(C)c1ccc(/C=N/Nc2cccc(C(=O)O)c2)cc1	4.0*	4	-4	-1	12*
Cc1ccc(C(=O)NCCc2c[nH]c3ccccc23)s1	1	1	1	1.3*	10
COc1ccc(-c2cc(-c3ccc(OC)cc3)nc(-c3ccc4c(c3)NC(=O)CO4)c2)cc1	0	1	2	0	2
CC(C)CC[n+]1ccn(-c2nc3ccccc3nc2[N-]S(=O)(=O)c2ccc(Cl)cc2)c1	1	-1	5.3*	-2	0
CN(C)c1ccc(N=Cc2nc(-c3ccccc3)oc2OC(=O)c2cccc(Cl)c2)cc1	3	1	2	-1	12*
Cc1ccc(-n2c(SCC(=O)Nc3ccc(OCc4ccccc4)cc3)nnc2-c2cnccn2)cc1	-3	-3	/	-1	3
Cc1ccc(N2N=C(c3ccc(F)cc3)CC2c2ccco2)cc1 (stereo unspecified)	0	1	5.1*	-1	-2
COc1ccc(-c2noc(-c3ccccc3Cl)n2)cc1OC	3	2	5.1*	-1	7
CN(CC#CC1=CCCCC1)/C(N)=N/C(=O)OCc1ccccc1	-1	-2	/	-1	1
O=C(COC(=O)Cn1cnc2ccccc2c1=O)Nc1ccc(Cl)cc1	-1	1	-1	0	0
COc1ccc(NC(=O)NNC(=O)CCC(=O)Nc2ccccc2Cl)cc1	0	-1	8.3*	-2	0
CC(/C=C\C=C\c1ccccc1)=N\NC(=O)c1cncc(Br)c1	0	0	0	0	1
COc1ccc(C#CCN(C)/C(N)=N/C(=O)OCc2ccccc2)cc1	0	3	/	-2	3
CSc1nnc(-c2ccccc2Cl)o1	0	-1	4	-1	1
CCOC(=O)c1c(O)c(Cl)c(C)[nH]c1=O	0	-1	1	0	12*
Cc1ccc(C)c(CN2CCC(CNC(=O)Nc3ccc(Cl)cc3)CC2)c1	0	-1	6.2*	-1	1
Cc1ccc(CNC(=O)OC(C)(C)C)c(/C=C/S(=O)(=O)NC2CCCC2)c1	-1	0	/	-1	1
CN(C)CCNC(=O)c1ccccc1	1	2	3	-1	-1
COc1ccc(C(=O)Cn2cnc3ccccc3c2=O)c(OC)c1	3.6*	3	1	-1	6
COC(=O)c1sccc1NC(=O)c1cc(-c2ccc(C)cc2)nc2ccccc12	1	0	0	1.1*	0
SMILES	DAX1 inh-1	hcDAF-12 act	DAX1 inh-2	ssDAF-12 act	hgDAF-12 ag
Oc1[nH]c2ccccc2c1N=Nc1ccccn1	2	3	2	1	9
Cc1cc(NC(C)c2ccccc2)n2ncc(-c3ccccc3)c2n1 (stereo unspecified)	1	2	4.7*	0	8
Cc1ccc(CNC(=O)C2CCC(=O)N(CCc3ccc(Cl)cc3)C2)s1 (stereo unspecified)	-1	-1	1	1.1*	2
CC(C)=CC(=O)OCc1cc([N+](=O)[O-])cc2c1OCOC2	3.8*	1	1	1.0*	11*
CCOC(=O)N1CCC(NC(=O)CN2C(=O)CSc3ncccc32)CC1	0	5	5.0*	-1	-2
C[C@H]1[C@@H](OC(=O)N2CCN(c3ccccc3)CC2)CC[C@@]23CCCN2C(=O)CCC[C@@H]13	/	0	/	-2	-2
C[C@H]1[C@@H](C(=O)N2CCCC2)CC(=O)/C(=N/OCc2ccccc2)C[C@@H]1c1ccccc1	0	0	/	-1	0
C[C@@H]1[C@H](O)[C@@H](C)/C=C/C=C/C=C/C=C/C=C/C=C/C=C/[C@H](OC2O[C@H](C)[C@@H](O)[C@H](N)[C@@H]2O)C[C@@H]2O[C@](O)(C[C@@H](O)C[C@@H](O)[C@H](O)CC[C@@H](O)C[C@@H](O)CC(=O)O[C@H]1C)C[C@H](O)[C@H]2C(=O)O (stereo partly specified)	1	-1	/	-1	7
Cc1ccc(C2CCN(C(=S)NC(C)(C)C)C2)cc1 (stereo unspecified)	-1	1	5.6*	-1	5
Cc1ccccc1NC(=O)c1cccc2c1-c1ccccc1C2=O	-1	0	/	-2	0
O=C(OC12CCCN(C1)/C(=C/c1cccc(Cl)c1)C2)c1ccc(F)cc1 (stereo unspecified)	1	-2	/	-1	-2
CC(=O)Cn1cnc2c(cnn2-c2ccc(F)cc2)c1=O	2	-1	1	1.0*	4
O=C(NC(Cc1ccccc1)C(=O)O)c1ccccc1 (stereo unspecified)	-1	0	-1	0	2
Nc1cc(N)nc(SCC(=O)c2ccccc2)n1	0	-1	0	0	1
CC1CCN(CC(=O)NC2CCCCC2)CC1	0	-1	4.3*	0	-1
C[C@H]1CN([C@@H](C)CO)C(=O)c2cc(Br)cnc2O[C@H]1CN(C)C(=O)c1ccccn1	-1	-1	1	-1	-1
CCOC(=O)N1CCC(NC(=O)Cn2ncc3ccccc32)CC1	0	-1	0	-1	1
CC(=O)NC(Cc1ccc2c(c1)OCO2)C(=O)N1CCCN(C(C)=O)CC1 (stereo unspecified)	0	-3	/	-1	-1
COc1ccc(COc2ccc3c(C)cc(=O)oc3c2)cc1	1	0	4	-1	12*
Cn1nc(C(C)(C)C)cc1N1C(=O)CCC1(C)C(=O)NC1CCCC1 (stereo unspecified)	-1	0	/	-1	3
COc1ccccc1CCn1cnc(-c2cccc(F)c2)c1CC(C)C	-2	-2	/	-1	-3
O=C(Nc1ccccc1)Nc1ccc(Br)c(Cl)c1	0	6.5*	-1	-1	12*
O=C(COc1ccccc1Cl)Nc1cccnc1	3	2	4	-1	12*
O=S(=O)(c1sccc1Br)n1c(CN2CCOCC2)nc2ccccc21	0	-3	/	-2	-2
COc1cccc(-c2cccc(NC(=O)C3CCN(C4CCOCC4)CC3)c2)c1	1	0	2	1.5*	-1
COc1cc2c(cc1OC)C(C)=NC1(CCCCC1)C2	0	-2	4.6*	-2	0
CCC(=O)c1ccc(OCC(=O)Nc2nc(C)cs2)cc1	2	1	3	0	12*
COc1ccc2c(c1OC)C(=O)OC2Nc1nc(-c2cc3cc([N+](=O)[O-])ccc3oc2=O)cs1 (stereo unspecified)	0	-2	-1	-1	0
